PubChem BioAssay AID1159580 (chemical genetic matrix, 2015)
Screen size: about 5,500 compounds; about 2,000 (36%) were called active. Not shown: some 18% with an inconclusive outcome. The list shows a part of the results. A number with no mark means an inactive call. Rule as the data show it: active = normalized growth mostly below about 0.91 (no sharp cut-off); inconclusive = no clear call, values can overlap the other calls; inactive = mostly above about 0.92.

Assay: chemical genetic growth profiling, strain panel (AID 1159580);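 also: tested at 20 µM; growth read once vehicle control cultures reached saturation at 30 °C; 1 = growth at the plate median or of vehicle wells; lower values mean less growth of the strain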
Conditions: S. cerevisiae deletion strains, growth OD
[1] = locus YHR030C, strain SLT2, hits give low values
[2] = locus YHR079C, strain IRE1, hits give low values
[3] = locus YJL095W, strain BCK1, hits give low values
[4] = locus YJR066W, strain TOR1, hits give low values
[5] = locus YLR113W, strain HOG1, hits give low values
[6] = locus YNL183C, strain NPR1, hits give low values
[7] = locus YOR231W, strain MKK1, hits give low values
[8] = locus YPL256C, strain CLN2, hits give low values

COc1cccc([C@]2(O)CCCC[C@H]2CN(C)C)c1 showed a normalized growth (locus YAL021C, strain ccr4, hits give low values) of 0.964, a normalized growth (locus YAL026C, strain drs2, hits give low values) of 0.968 and a normalized growth (locus YAL030W, strain snc1, hits give low values) of 0.947. The normalized growth (locus YBL061C, strain skt5, hits give low values) was 0.968, the normalized growth (locus YBR009C, strain hhf1, hits give low values) was 0.965 and the normalized growth (locus YBR023C, strain chs3, hits give low values) was 0.977. For the same compound, the normalized growth (locus YBR171W, strain sec66, hits give low values) was 0.962, the normalized growth (locus YBR231C, strain swc5, hits give low values) was 0.99 and the normalized growth (locus YBR279W, strain paf1, hits give low values) was 0.975. For the same compound, the normalized growth (locus YCL011C, strain gbp2, hits give low values) was 0.972, the normalized growth (locus YCL016C, strain dcc1, hits give low values) was 0.973 and the normalized growth (locus YCL061C, strain MRC1, hits give low values) was 0.987. For the same compound, the normalized growth (locus YCL069W, strain vba3, hits give low values) was 0.967, the normalized growth (locus YCR088W, strain abp1, hits give low values) was 0.973 and the normalized growth (locus YDL005C, strain med2, hits give low values) was 0.965. It also gave a normalized growth (locus YDL040C, strain nat1, hits give low values) of 0.978, a normalized growth (locus YDR001C, strain nth1, hits give low values) of 0.963 and a normalized growth (locus YDR069C, strain doa4, hits give low values) of 0.958. The normalized growth (locus YDR137W, strain rgp1, hits give low values) was 0.942, the normalized growth (locus YDR159W, strain sac3, hits give low values) was 0.932 and the normalized growth (locus YDR195W, strain ref2) was 0.956. For the same compound, the normalized growth (locus YDR297W, strain sur2, hits give low values) was 0.966, the normalized growth (locus YDR334W, strain swr1, hits give low values) was 0.928 and the normalized growth (locus YDR335W, strain msn5, hits give low values) was 0.958. For the same compound, the normalized growth (locus YDR392W, strain spt3, hits give low values) was 0.973, the normalized growth (locus YEL003W, strain gim4, hits give low values) was 0.971 and the normalized growth (locus YEL037C, strain rad23, hits give low values) was 0.982. For the same compound, the normalized growth (locus YEL061C, strain CIN8 (second series), hits give low values) was 0.968, the normalized growth (locus YER015W, strain faa2, hits give low values) was 0.973 and the normalized growth (locus YER016W, strain bim1, hits give low values) was 0.978. The normalized growth (locus YER111C, strain swi4, hits give low values) was 0.974, the normalized growth (locus YER155C, strain BEM2 (second series), hits give low values) was 0.97 and the normalized growth (locus YFR010W, strain ubp6, hits give low values) was 0.955. For the same compound, the normalized growth (locus YGL167C, strain pmr1, hits give low values) was 0.967, the normalized growth (locus YGL173C, strain kem1, hits give low values) was 0.952 and the normalized growth (locus YGL227W, strain vid30, hits give low values) was 0.963. The normalized growth (locus YGL240W, strain doc1, hits give low values) was 0.947, the normalized growth (locus YGL253W, strain hxk2, hits give low values) was 0.988 and the normalized growth (locus YHR013C, strain ard1, hits give low values) was 0.937. The normalized growth (locus YHR027C, strain rpn1, hits give low values) was 0.959, the normalized growth [1] was 0.969 and the normalized growth [2] was 0.963. For the same compound, the normalized growth (locus YHR142W, strain chs7, hits give low values) was 0.951, the normalized growth (locus YJL092W, strain hpr5, hits give low values) was 0.982 and the normalized growth (locus YJL095W, strain BCK1 (second series), hits give low values) was 0.962. The normalized growth [3] was 1.01, the normalized growth (locus YJL115W, strain asf1, hits give low values) was 0.956 and the normalized growth (locus YJL129C, strain trk1, hits give low values) was 0.983. For the same compound, the normalized growth (locus YJL154C, strain vps35, hits give low values) was 0.959, the normalized growth (locus YJL164C, strain tpk1, hits give low values) was 0.981 and the normalized growth (locus YJL166W, strain qcr8, hits give low values) was 0.968. For the same compound, the normalized growth (locus YJL187C, strain SWE1, hits give low values) was 0.973, the normalized growth [4] was 0.935 and the normalized growth (locus YKL160W, strain elf1, hits give low values) was 0.981. It also gave a normalized growth (locus YKR026C, strain gcn3, hits give low values) of 0.977, a normalized growth (locus YKR091W, strain srl3, hits give low values) of 0.98 and a normalized growth (locus YLL001W, strain dnm1, hits give low values) of 0.981. It also gave a normalized growth (locus YLL026W, hits give low values) of 0.949, a normalized growth (locus YLL041C, strain sdh2, hits give low values) of 0.971 and a normalized growth (locus YLR027C, strain aat2, hits give low values) of 0.944. The normalized growth [5] was 0.981, the normalized growth (locus YLR221C, strain rsa3, hits give low values) was 0.971 and the normalized growth (locus YLR258W, strain gsy2, hits give low values) was 0.971. It also gave a normalized growth (locus YLR262C, strain YPT6 (second series), hits give low values) of 0.962, a normalized growth (locus YLR320W, strain mms22, hits give low values) of 0.964 and a normalized growth (locus YLR342W, strain FKS1, hits give low values) of 0.99. The normalized growth (locus YLR357W, strain rsc2, hits give low values) was 0.997, the normalized growth (locus YLR370C, strain arc18, hits give low values) was 0.974 and the normalized growth (locus YLR384C, strain iki3, hits give low values) was 0.974. The normalized growth (locus YML120C, strain ndi1, hits give low values) was 0.979, the normalized growth (locus YMR058W, strain fet3, hits give low values) was 0.978 and the normalized growth (locus YMR125W, strain sto1, hits give low values) was 0.963. It also gave a normalized growth (locus YMR129W, hits give low values) of 0.987, a normalized growth (locus YMR205C, strain PFK2, hits give low values) of 0.961 and a normalized growth (locus YMR231W, strain pep5, hits give low values) of 0.967. It also gave a normalized growth (locus YNL071W, strain lat1, hits give low values) of 0.98, a normalized growth [6] of 0.941 and a normalized growth (locus YNL209W, strain ssb2, hits give low values) of 0.966. For the same compound, the normalized growth (locus YNL248C, strain rpa49, hits give low values) was 0.989, the normalized growth (locus YNL322C, strain KRE1 (second series), hits give low values) was 0.97 and the normalized growth (locus YNR049C, strain mso1, hits give low values) was 0.969. For the same compound, the normalized growth (locus YOR001W, strain rrp6, hits give low values) was 0.968, the normalized growth (locus YOR070C, strain gyp1, hits give low values) was 0.978 and the normalized growth (locus YOR080W, strain dia2, hits give low values) was 0.969. For the same compound, the normalized growth (locus YOR083W, strain WHI5, hits give low values) was 0.968, the normalized growth (locus YOR106W, strain vam3, hits give low values) was 0.969 and the normalized growth [7] was 0.96. It also gave a normalized growth (locus YOR265W, strain rbl2, hits give low values) of 0.978, a normalized growth (locus YOR270C, strain vph1, hits give low values) of 0.945 and a normalized growth (locus YOR290C, strain snf2, hits give low values) of 0.966. For the same compound, the normalized growth (locus YPL051W, strain arl3, hits give low values) was 0.987, the normalized growth (locus YPL078C, strain atp4, hits give low values) was 0.968 and the normalized growth (locus YPL106C, strain sse1, hits give low values) was 0.916. For the same compound, the normalized growth (locus YPL240C, strain hsp82, hits give low values) was 0.974 and the normalized growth [8] was 0.978.

N#C/C(=C\c1ccccc1Sc1ccc(Cl)cc1)S(=O)(=O)c1ccccn1 gave a normalized growth (locus YAR019C, strain CDC15, hits give low values) of 0.972, a normalized growth (locus YBL105C, strain PKC1, hits give low values) of 0.968 and a normalized growth (locus YBR135W, strain CKS1, hits give low values) of 0.957. For the same compound, the normalized growth (locus YBR136W, strain MEC1, hits give low values) was 0.966, the normalized growth (locus YBR160W, strain CDC28, hits give low values) was 0.973 and the normalized growth (locus YDL017W, strain CDC7, hits give low values) was 0.982. The normalized growth (locus YDL028C, strain MPS1, hits give low values) was 0.971, the normalized growth (locus YDL101C, strain DUN1, hits give low values) was 0.963 and the normalized growth (locus YDL108W, strain KIN28, hits give low values) was 0.962. It also gave a normalized growth (locus YDL132W, strain cdc53, hits give low values) of 0.959, a normalized growth (locus YDL214C, strain PRR2, hits give low values) of 0.901 and a normalized growth (locus YDR052C, strain DBF4, hits give low values) of 0.98. It also gave a normalized growth (locus YDR054C, strain cdc34, hits give low values) of 0.969, a normalized growth (locus YDR226W, strain ADK1, hits give low values) of 0.968 and a normalized growth (locus YDR477W, strain SNF1, hits give low values) of 0.873. The normalized growth (locus YER123W, strain YCK3, hits give low values) was 0.88, the normalized growth (locus YER133W, strain GLC7, hits give low values) was 0.909 and the normalized growth (locus YFL009W, strain cdc4, hits give low values) was 0.967. The normalized growth (locus YFL029C, strain CAK1, hits give low values) was 0.968, the normalized growth (locus YFR003C, strain YPI1, hits give low values) was 0.97 and the normalized growth (locus YFR019W, strain FAB1, hits give low values) was 0.926. For the same compound, the normalized growth (locus YFR028C, strain CDC14, hits give low values) was 0.962, the normalized growth (locus YGR040W, strain KSS1, hits give low values) was 0.871 and the normalized growth (locus YGR052W, strain FMP48, hits give low values) was 0.883. The normalized growth (locus YGR092W, strain DBF2, hits give low values) was 0.772, the normalized growth [1] was 0.858 and the normalized growth [2] was 0.956. For the same compound, the normalized growth (locus YHR082C, strain KSP1, hits give low values) was 0.939, the normalized growth (locus YHR205W, strain SCH9, hits give low values) was 0.872 and the normalized growth (locus YIL147C, strain SLN1, hits give low values) was 0.97. The normalized growth [3] was 0.875, the normalized growth (locus YJL128C, strain PBS2, hits give low values) was 0.925 and the normalized growth (locus YJL157C, strain FAR1, hits give low values) was 0.897. The normalized growth (locus YJR016C, strain ILV3, hits give low values) was 0.971, the normalized growth (locus YJR066W, strain TOR1 (second series), hits give low values) was 0.883 and the normalized growth [4] was 0.938. It also gave a normalized growth (locus YKL048C, strain ELM1, hits give low values) of 0.852, a normalized growth (locus YKL067W, strain YNK1, hits give low values) of 0.9 and a normalized growth (locus YKL101W, strain HSL1, hits give low values) of 0.875. The normalized growth (locus YKL193C, strain SDS22, hits give low values) was 0.961, the normalized growth (locus YKL203C, strain TOR2, hits give low values) was 0.936 and the normalized growth [5] was 0.821 (active). It also gave a normalized growth (locus YLR133W, strain CKI1, hits give low values) of 0.889, a normalized growth (locus YLR403W, strain SFP1, hits give low values) of 0.802 and a normalized growth (locus YML070W, strain DAK1, hits give low values) of 0.886. It also gave a normalized growth (locus YMR001C, strain CDC5, hits give low values) of 0.964, a normalized growth (locus YMR205C, strain PFK2 (second series), hits give low values) of 0.908 and a normalized growth (locus YMR277W, strain FCP1, hits give low values) of 0.963. The normalized growth (locus YNL006W, strain LST8, hits give low values) was 0.959, the normalized growth (locus YNL020C, strain ARK1, hits give low values) was 0.891 and the normalized growth (locus YNL161W, strain CBK1, hits give low values) was 0.968. The normalized growth [6] was 0.934, the normalized growth (locus YNL207W, strain RIO2, hits give low values) was 0.968 and the normalized growth (locus YNL222W, strain SSU72, hits give low values) was 0.959. It also gave a normalized growth (locus YNL307C, strain MCK1 (second series), hits give low values) of 0.877, a normalized growth (locus YOL078W, strain AVO1, hits give low values) of 0.955 and a normalized growth (locus YOL136C, strain PFK27, hits give low values) of 0.846. It also gave a normalized growth (locus YOR061W, strain CKA2, hits give low values) of 0.851, a normalized growth (locus YOR119C, strain RIO1, hits give low values) of 0.939 and a normalized growth [7] of 0.893. For the same compound, the normalized growth (locus YOR329C, strain SCD5, hits give low values) was 0.969, the normalized growth (locus YPL031C, strain PHO85, hits give low values) was 0.868 and the normalized growth (locus YPL153C, strain RAD53, hits give low values) was 0.904. The normalized growth (locus YPL204W, strain HRR25, hits give low values) was 0.83, the normalized growth (locus YPL209C, strain IPL1, hits give low values) was 0.968 and the normalized growth [8] was 0.926. For the same compound, the normalized growth (locus YPR025C, strain CCL1, hits give low values) was 0.961, the normalized growth (locus YPR106W, strain ISR1, hits give low values) was 0.973 and the normalized growth (locus YPR111W, strain DBF20, hits give low values) was 0.942. It also gave a normalized growth (strain NNK1, hits give low values) of 0.964 and a normalized growth (strain TSCII, hits give low values) of 0.956.
